Data as given in PubChem BioAssay (NCATS).
Values joined by “and” are separate entries in the source; they are usually repeats but may differ in a detail not shown here. Equal entries are not always repeated. Results filed as inconclusive are left out. Active and inactive are the calls of the source. Calls follow the shape of the dose curve; as a rule, active = well fitted curve in the direction sought with a large enough effect; inconclusive = small, poorly fitted or top-dose-only effect, or another doubt; inactive = no such curve, though single readings can be large; an effect the other way counts as inactive or inconclusive. Where a SMILES comes first, the peptide text is derived from it. Bridges are numbered along the chain shown (N, C = ends). [ ]: non-standard residue; d: D form. The star is where a group is joined. X2 = CC[C@H](C)CCCCC(=O)*; Dab = NCC[C@H](N)C(=O)O

Key:
[1] = qHTS Assay for Identifying Gametocytocidal Compounds (AID 743244);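 also: actives lower the fluorescent signal which means gametocytes are killed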; details: P. falciparum 3D7 stage III-V gametocytes, alamarBlue, 72 h; max response: active compounds read low
Outline: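 Stage III-V P. falciparum 3D7 gametocytes, 20,000 per well, were exposed to compounds for 72 h at 37C, 5% CO2. AlamarBlue was then added for 24 h and viability was read as fluorescence at Ex 525/Em 598 nm.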

[2] = qHTS assay to identify small molecule inhibitors of chordoma cells - UCH-1 (AID 1259355); also: nearly all actives have a fitted effect of over 55% in size
Outline: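 Luminescent ATP read-out (CellTiter-Glo, 30min at room temperature) measured viability of UCH-1 cells exposed for 48hr to test drugs at 15 concentrations, co-dosed with a five-agent combination of auranofin, camptothecin, doxorubicin, rubitecan and topotecan.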

[3] = qHTS assay to identify small molecule inhibitors of chordoma cells - UCH-2 (AID 1259356); also: series mostly up to about 46 µM
[4] = P-glycoprotein substrates identified in KB-8-5-11 adenocarcinoma cell line, qHTS therapeutic library screen (AID 1346987); details: outcome: dose series up to 44.5 µM unless noted; also: nearly all actives have a fitted effect of over 65% in size; also: potency is read from the fitted curve at half-maximal effect
Outline: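 Steps: plate 500 KB-8-5-11 cells/well in DMEM + 10% FCS (colchicine removed); pin compounds in dose-response; incubate 72 h, 37 degree C, 5% CO2; add CellTiter-Glo, 5 min; read luminescence.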
% is scaled to controls: 0 for no effect and ±100 for the full control effect.

CCc1ncnc2cc(OC)c(OC)cc12
inactive: max response [1] -4.33% | Potency [2] | Potency [3] | Potency [4]

O=C(CCCN1CCN2CCCC2C1)c1ccc(F)cc1 (stereo unspecified)
inactive: max response [1] 7.46% | Potency [2] | Potency [3] | Potency [4]

Cc1ncc(C[n+]2csc(CCOP(=O)(O)O)c2C)c(N)n1
inactive: max response [1] -3.97% | Potency [2] | Potency [3] | Potency [4]

CC[C@H](C)CCCCC(=O)N[C@@H](CCN)C(=O)N[C@H](C(=O)N[C@@H](CCN)C(=O)N[C@H]1CCNC(=O)[C@@H]([C@H](C)O)NC(=O)[C@H](CCN)NC(=O)[C@H](CCN)NC(=O)[C@H](CC(C)C)NC(=O)[C@@H](CC(C)C)NC(=O)[C@H](CCN)NC1=O)[C@@H](C)O (X2-[Dab]T[Dab][Dab][Dab][dL]L[Dab][Dab][dT]; lactam 4-C)
inactive: max response [1] -2.93% | Potency [2] | Potency [3] | Potency [4]

Cn1nnnc1SCC1=C(C(=O)O)N2C(=O)[C@@H](NC(=O)[C@H](O)c3ccccc3)[C@H]2SC1
inactive: max response [1] -1.19% | Potency [2] | Potency [3] | Potency [4]

CC(C)[C@@H]1CC[C@@H](C)C[C@H]1OC(=O)c1ccccc1O
inactive: max response [1] 9.93% | Potency [2] | Potency [3] | Potency [4]

CCOc1cc(-c2nccc3cc(OC)c(OC)cc23)cc(OCC)c1OCC
inactive: max response [1] -3.95% | Potency [2] | Potency [3]
active: Potency [4] 13 µM

O=P(O)(O)CP(=O)(O)O
inactive: max response [1] -3.27% | Potency [2] | Potency [3] | Potency [4]

CCC(C)[C@@H](N)C(=O)O (stereo partly specified)
inactive: max response [1] -1.27% | Potency [2] | Potency [3] | Potency [4]

O=C(O)CC/C=C\CC[C@@H]1[C@@H](N2CCCCC2)[C@@H](O)C[C@@H]1OCc1ccc(-c2ccccc2)cc1
inactive: max response [1] -9.09% | Potency [2] | Potency [3] | Potency [4]

CCCCCCCCCC(=O)NO
inactive: max response [1] -1.94% and 4.66% | Potency [2] | Potency [3] | Potency [4]

NC(=O)c1ccc[n+]([C@@H]2O[C@H](COP(=O)([O-])OP(=O)(O)OC[C@H]3O[C@@H](n4cnc5c(N)ncnc54)[C@H](O)[C@@H]3O)[C@@H](O)[C@H]2O)c1
inactive: max response [1] 2.6% | Potency [2] | Potency [3] | Potency [4]

Cn1c(=O)c2c(ncn2CCOC(=O)C(C)(C)Oc2ccc(Cl)cc2)n(C)c1=O
active: Potency [4] 18.4 µM
inactive: max response [1] 17.7% | Potency [2] | Potency [3]

CCCCCCCCCCCCCCCCCCOCC(COP(=O)([O-])OCC[N+](C)(C)C)OC (stereo unspecified)
inactive: max response [1] 3.69% | Potency [2] | Potency [3] | Potency [4]

O=C1c2ccccc2C(=O)C1c1ccc(Cl)cc1
inactive: max response [1] 13.7% | Potency [2] | Potency [3] | Potency [4]

[O]=[Bi][O]C(=O)[O][Bi]=[O]
inactive: max response [1] -0.353% | Potency [2] | Potency [3] | Potency [4]

C[N+]1(C)[C@@H]2CC(OC(=O)C(O)(c3cccs3)c3cccs3)C[C@H]1[C@@H]1O[C@@H]12 (stereo partly specified)
inactive: max response [1] 8.38% | Potency [2] | Potency [3] | Potency [4]

CC[C@H]1NC(=O)[C@@H](NC(=O)c2ncccc2O)[C@@H](C)OC(=O)[C@H](c2ccccc2)NC(=O)[C@@H]2CC(=O)CCN2C(=O)[C@H](Cc2ccccc2)N(C)C(=O)[C@@H]2CCCN2C1=O
inactive: max response [1] 3.22% | Potency [2] | Potency [3] | Potency [4]

NC[C@H]1O[C@H](O[C@H]2[C@H](O)[C@@H](O[C@H]3O[C@H](CO)[C@@H](O)[C@H](N)[C@H]3O)[C@H](N)C[C@@H]2N)[C@H](N)C[C@@H]1O
inactive: max response [1] -3.45% | Potency [2] | Potency [3] | Potency [4]

NC(=S)NS(=O)(=O)c1ccc(N)cc1
inactive: max response [1] 5.02% | Potency [2] | Potency [3] | Potency [4]

[O]=[Bi][O][Bi]=[O]
inactive: max response [1] 11.3% | Potency [2] | Potency [3] | Potency [4]

CO/N=C(\C(=O)N[C@@H]1C(=O)N2C(C(=O)O)=C(CSc3nnnn3C)CS[C@H]12)c1csc(N)n1
inactive: max response [1] 2.87% | Potency [2] | Potency [3] | Potency [4]

CC(C)CCC[C@@H](C)[C@H]1CC[C@H]2[C@@H]3CC[C@@H]4C[C@H](O)CC[C@]4(C)[C@H]3CC[C@]12C
inactive: max response [1] -3.57% | Potency [2] | Potency [3] | Potency [4]

CCCCC(=O)O[C@H]1CC[C@H]2[C@@H]3CCc4cc(O)ccc4[C@H]3CC[C@]12C
inactive: max response [1] -1.51% | Potency [2] | Potency [3]
active: Potency [4] 14.6 µM
